The text below walks through data of PubChem BioAssay.

The nature of assay [1]: binders of probe aFSTL3 on microarray, primary screen, stem cell growth factor project, biochemical, small-molecule microarray, fluorescence 635/667 (AID 1064).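 Note: measures binding of the biotinylated anti-FSTL3 antibody to printed compounds.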 The following applies: higher = more signal.
Assay [2] can be described thus: binders from COS7 lysate, DM2A8 probe, primary screen, torsin A project, cell lysate, small-molecule microarray, fluorescence 635/667 (AID 1065). The following applies: higher = more signal, COS7 lysate expressing mutant human TOR1A.
Assay [3] can be described thus: binders of probe aFGF2 on microarray, primary screen, stem cell growth factor project, biochemical, small-molecule microarray, fluorescence 635/667 (AID 1067).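 Note: measures binding of biotinylated aFGF2 protein to printed compounds on slides; z-score merges feature fluorescence and signal-to-noise across triplicate slides.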 The following applies: higher = more signal.
Assay [4] in a line: binders of probe aFGF10 on microarray, primary screen, stem cell growth factor project, biochemical, small-molecule microarray, fluorescence 635/667 (AID 1071).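 Note: score merges 667 nm spot intensity and signal to noise from triplicate slides.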 The note with it: higher = more signal.
Assay [5] deals with Neurogenic locus notch homolog protein 2 (Homo sapiens) (UniProt Q04721). As to the kind of experiment: Notch2 binders on small-molecule microarrays, primary screen, biochemical, small-molecule microarray, 635 nm fluorescence, stem cell growth factors (AID 1073). The following applies: Notch2 binding, higher = more signal.
Assay [6] deals with Pro-neuregulin-1, membrane-bound isoform (Homo sapiens) (UniProt Q02297). Put plainly: NRG1 binders on small-molecule microarrays, primary screen, psychiatric disease protein project, biochemical, small-molecule microarray, fluorescence 635/667 (AID 1075).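 Note: score combines 667 nm spot fluorescence with signal to noise.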 The note with it: NRG1 binding, 635 nm fluorescence, higher = more signal.
Sequence of Pro-neuregulin-1, membrane-bound isoform (Homo sapiens) (Q02297 whole entry, looked up, the tested form may be a part, canonical isoform): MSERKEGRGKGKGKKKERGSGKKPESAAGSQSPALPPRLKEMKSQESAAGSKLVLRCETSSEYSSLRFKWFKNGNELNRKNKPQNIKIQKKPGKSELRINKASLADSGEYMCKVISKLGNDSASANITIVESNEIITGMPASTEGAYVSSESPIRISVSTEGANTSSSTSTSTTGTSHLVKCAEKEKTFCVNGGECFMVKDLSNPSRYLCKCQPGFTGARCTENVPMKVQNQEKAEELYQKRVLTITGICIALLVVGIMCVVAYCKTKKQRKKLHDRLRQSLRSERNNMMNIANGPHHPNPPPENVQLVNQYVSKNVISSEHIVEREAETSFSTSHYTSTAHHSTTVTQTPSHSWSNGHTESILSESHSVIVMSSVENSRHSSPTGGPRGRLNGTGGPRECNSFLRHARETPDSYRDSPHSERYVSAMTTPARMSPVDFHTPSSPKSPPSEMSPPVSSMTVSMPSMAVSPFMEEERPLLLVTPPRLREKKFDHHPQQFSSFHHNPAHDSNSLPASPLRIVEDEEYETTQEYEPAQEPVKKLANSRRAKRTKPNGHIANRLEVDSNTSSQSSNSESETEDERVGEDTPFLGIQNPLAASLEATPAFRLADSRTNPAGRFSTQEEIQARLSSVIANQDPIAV
Assay [7] concerns Neuregulin-1 EGF-like domain. As to the kind of experiment: binders of neuregulin-1 EGF-like domain, primary screen, biochemical, small-molecule microarray, 635 nm fluorescence (AID 1081).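 Note: binding of the protein to compounds printed on small-molecule microarray slides.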 The note with it: small-molecule microarray binding, higher = more signal.
Assay [8] is described as follows: FRG1 promoter luciferase signal modulators, primary screen, FRG1 inhibition for FSHD, cell-based, C2C12 myotubes, firefly/Renilla luciferase, luminescence (AID 1084). The note with it: higher = more signal, called active from +8 up or from −8 down.
Assay [9] is described as follows: binders of probe aFST on microarray, primary screen, stem cell growth factor project, biochemical, small-molecule microarray, fluorescence 635/667 (AID 1086).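 Note: score merges 667 nm fluorescence with signal-to-noise of each printed compound spot.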 The following applies: higher = more signal.
Assay [10] in a line: binders of probe aHhip on microarray, primary screen, stem cell growth factor project, biochemical, small-molecule microarray, fluorescence 635/667 (AID 1087).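 Note: score merges spot fluorescence at 667nm with spot signal to noise ratio.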 The note with it: higher = more signal.
For assay [11], the system named is PRMT1 (protein arginine N-methyltransferase 1). Put plainly: PRMT1 binders on small-molecule microarrays, primary screen, biochemical, small-molecule microarray, 635 nm fluorescence (AID 1088).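 Note: binding of Prmt1 protein to compounds spotted on small-molecule microarray slides.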 The following applies: small-molecule microarray binding, higher = more signal.
The nature of assay [12]: yeast growth modulation, basal conditions, primary screen, YJM789 clinical isolate, OD600, 24 h (AID 1089).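 Note: growth of clinical yeast isolate S. cerevisiae YJM 789 seeded 1000 cells per well; test concentration not given here.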 The following applies: S. cerevisiae YJM789 growth, higher = more signal, called active from +8 up or from −8 down.
A short description of assay [13]: fission yeast growth modulation, primary screen, strain 972, OD600, 24 h, no modulator (AID 1090).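 Note: basal condition with compound alone and no growth modifier present; test concentration not given here.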 The following applies: S. pombe 972 growth, higher = more signal, called active from +8 up or from −8 down.
A short description of assay [14]: S. cerevisiae growth modulation with rapamycin, primary screen, strain BY4716, OD600, 96 h (AID 1091). Note: test concentration not given here. The note with it: higher = more signal, called active from +8 up or from −8 down.
Assay [15] concerns the target Torsin-1A-interacting protein 2 (Homo sapiens) (UniProt Q8NFQ8). Put plainly: LULL1 binders on small-molecule microarray, primary screen, cell lysate, human LULL1 lysate, 635/667 nm fluorescence (AID 1092).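 Note: probe is lysate of COS7 cells overexpressing human LULL1; score merges per-feature 667 nm fluorescence with signal-to-noise.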 The following applies: hLULL1 lysate binding, 635 nm fluorescence, higher = more signal.
A short description of assay [16]: E. coli growth modulation, two-sided OD650, primary screen, E. coli filamentation project, strain DRC41, 24 h (AID 1093).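 Note: MC1000 strain lacking acrAB efflux and sulA so SOS filamentation is blocked; test concentration not given here.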 The note with it: OD650, 24 h, higher = more signal, called active from +8 up or from −8 down.
A short description of assay [17]: small-molecule microarray binders of probe aLefty2, primary screen, biochemical, biotinylated probe, 635/667 nm fluorescence (AID 1094).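 Note: score merges spot fluorescence near 667 nm with spot signal-to-noise ratio.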 The note with it: higher = more signal.
Assay [18] has as its system Noggin (protein binding on small-molecule microarray). Put plainly: Noggin binders on small-molecule microarray, primary screen, biochemical, 635/667 nm fluorescence (AID 1095).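 Note: score merges 667 nm feature fluorescence with signal to noise over triplicate slides.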 The following applies: 635 nm fluorescence, higher = more signal.
For assay [19], the target named is Neurogenic locus notch homolog protein 3 (Homo sapiens) (UniProt Q9UM47). As to the kind of experiment: NOTCH3 binders on small-molecule microarray, primary screen, biochemical, 635/667 nm fluorescence (AID 1096). The note with it: NOTCH3 binding, 635 nm fluorescence, higher = more signal.
Sequence of Neurogenic locus notch homolog protein 3 (Homo sapiens) (Q9UM47 whole entry, looked up): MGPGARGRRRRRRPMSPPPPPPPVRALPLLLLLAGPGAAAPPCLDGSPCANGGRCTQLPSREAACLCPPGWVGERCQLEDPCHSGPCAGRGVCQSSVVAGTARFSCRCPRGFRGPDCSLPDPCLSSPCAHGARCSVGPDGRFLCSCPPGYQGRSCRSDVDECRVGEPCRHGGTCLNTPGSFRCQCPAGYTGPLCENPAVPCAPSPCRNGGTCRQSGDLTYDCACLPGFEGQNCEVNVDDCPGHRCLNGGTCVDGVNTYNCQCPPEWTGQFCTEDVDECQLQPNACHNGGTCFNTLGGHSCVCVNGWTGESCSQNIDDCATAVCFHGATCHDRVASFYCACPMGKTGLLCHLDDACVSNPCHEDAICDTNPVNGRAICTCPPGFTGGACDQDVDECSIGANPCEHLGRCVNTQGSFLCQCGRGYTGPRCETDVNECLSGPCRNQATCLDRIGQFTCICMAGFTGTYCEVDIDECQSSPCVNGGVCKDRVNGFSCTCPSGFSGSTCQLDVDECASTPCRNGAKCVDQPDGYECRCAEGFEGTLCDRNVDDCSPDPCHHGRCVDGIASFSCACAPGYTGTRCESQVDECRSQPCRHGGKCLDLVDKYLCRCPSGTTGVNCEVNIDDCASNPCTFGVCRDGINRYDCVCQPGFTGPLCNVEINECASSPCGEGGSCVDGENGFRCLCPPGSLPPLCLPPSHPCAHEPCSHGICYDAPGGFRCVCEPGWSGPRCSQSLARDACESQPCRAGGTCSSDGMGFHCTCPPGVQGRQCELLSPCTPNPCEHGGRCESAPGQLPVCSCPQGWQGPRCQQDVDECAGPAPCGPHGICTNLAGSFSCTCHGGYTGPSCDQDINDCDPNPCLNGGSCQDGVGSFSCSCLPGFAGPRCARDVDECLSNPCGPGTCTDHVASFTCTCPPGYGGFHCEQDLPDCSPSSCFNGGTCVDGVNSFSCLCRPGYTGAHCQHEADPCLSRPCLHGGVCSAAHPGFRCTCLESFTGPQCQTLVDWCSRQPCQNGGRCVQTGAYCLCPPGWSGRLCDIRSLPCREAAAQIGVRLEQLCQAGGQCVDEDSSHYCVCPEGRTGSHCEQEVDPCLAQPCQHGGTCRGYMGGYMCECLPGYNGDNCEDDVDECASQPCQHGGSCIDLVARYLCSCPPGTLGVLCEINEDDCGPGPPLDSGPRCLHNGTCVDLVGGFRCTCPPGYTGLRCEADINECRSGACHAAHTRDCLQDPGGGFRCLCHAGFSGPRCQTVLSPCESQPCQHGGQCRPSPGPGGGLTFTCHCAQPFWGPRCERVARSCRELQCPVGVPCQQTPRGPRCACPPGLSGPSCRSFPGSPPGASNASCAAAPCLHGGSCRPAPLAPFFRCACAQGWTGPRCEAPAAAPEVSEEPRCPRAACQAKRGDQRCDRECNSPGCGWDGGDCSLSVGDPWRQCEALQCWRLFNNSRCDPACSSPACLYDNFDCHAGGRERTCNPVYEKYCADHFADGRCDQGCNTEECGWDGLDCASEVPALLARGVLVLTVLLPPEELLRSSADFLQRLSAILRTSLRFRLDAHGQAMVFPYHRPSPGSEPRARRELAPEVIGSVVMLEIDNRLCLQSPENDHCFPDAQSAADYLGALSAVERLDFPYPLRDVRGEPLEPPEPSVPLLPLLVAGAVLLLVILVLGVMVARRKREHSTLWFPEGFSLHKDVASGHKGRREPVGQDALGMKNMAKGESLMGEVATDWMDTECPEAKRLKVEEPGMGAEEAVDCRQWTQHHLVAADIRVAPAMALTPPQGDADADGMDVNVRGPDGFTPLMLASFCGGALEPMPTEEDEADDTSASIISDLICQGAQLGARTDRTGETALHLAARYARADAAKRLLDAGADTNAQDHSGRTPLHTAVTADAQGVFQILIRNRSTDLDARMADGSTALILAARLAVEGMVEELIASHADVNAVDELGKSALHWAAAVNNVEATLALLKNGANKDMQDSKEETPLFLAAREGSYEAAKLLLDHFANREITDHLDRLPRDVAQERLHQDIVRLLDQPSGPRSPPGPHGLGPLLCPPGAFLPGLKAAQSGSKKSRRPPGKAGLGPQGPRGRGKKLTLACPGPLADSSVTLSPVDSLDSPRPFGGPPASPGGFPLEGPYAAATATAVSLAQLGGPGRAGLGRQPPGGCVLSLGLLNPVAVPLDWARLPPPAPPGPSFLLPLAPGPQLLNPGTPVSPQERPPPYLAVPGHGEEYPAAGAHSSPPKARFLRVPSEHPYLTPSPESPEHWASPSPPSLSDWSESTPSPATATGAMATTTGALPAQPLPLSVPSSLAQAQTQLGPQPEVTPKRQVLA
The nature of assay [20]: small-molecule microarray binders of probe aEGFR, primary screen, biochemical, biotinylated probe, 635/667 nm fluorescence (AID 1097).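 Note: probe is a biotinylated anti-EGFR antibody binding compounds printed on slides; score combines fluorescence near 667 nm and signal to noise of each spot.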 The note with it: higher = more signal.

The structures appear in SMILES notation. Calls of active or inactive are those of the source.

Sequence of Torsin-1A-interacting protein 2 (Homo sapiens) (Q8NFQ8 whole entry, looked up): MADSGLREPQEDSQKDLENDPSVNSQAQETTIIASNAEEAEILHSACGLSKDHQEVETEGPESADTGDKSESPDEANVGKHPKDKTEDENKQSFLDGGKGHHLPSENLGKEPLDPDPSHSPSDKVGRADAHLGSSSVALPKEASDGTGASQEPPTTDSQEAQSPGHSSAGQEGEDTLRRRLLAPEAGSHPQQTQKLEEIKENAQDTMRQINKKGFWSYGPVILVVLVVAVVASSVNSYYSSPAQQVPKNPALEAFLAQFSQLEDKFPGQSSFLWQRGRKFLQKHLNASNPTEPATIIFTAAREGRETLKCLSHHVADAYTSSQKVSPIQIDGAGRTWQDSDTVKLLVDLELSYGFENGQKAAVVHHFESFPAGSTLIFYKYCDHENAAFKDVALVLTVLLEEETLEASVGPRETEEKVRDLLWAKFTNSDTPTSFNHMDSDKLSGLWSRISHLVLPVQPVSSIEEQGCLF

Take `C=C[C@H](C)[C@H](OC(=O)Nc1ccc(OC)cc1)c1ccc(O)c2ccccc12`: the composite z-score in assay [1] is 0.436; in assay [2], -0.0826; in assay [3], -0.121; in assay [4] it was -0.148; in assay [5], -0.714; in assay [6], -0.322. For the same compound, the composite z-score was 0.957 in assay [7]; -0.304 in assay [9]; -0.124 in [10]; -0.0544 in [11]; 0.645 in [15]; -0.151 in [17]. For the same compound, the composite z-score is 0.585 in assay [18], 0.0103 in assay [19] and -0.222 in [20]. Also, the z-score in assay [8] was 3.63 (inactive); in assay [12], -25.3 (active); in assay [13] it was -20.9 (active); in assay [14] it was -3.05 (inactive); in [16], 0.355 (inactive).
As to `COc1ccc([Si](C)(C)[C@H]2[C@H](CCO)O[C@@]3(C(=O)N(Cc4ccccc4)c4ccc(N5C(=O)COc6ccccc65)cc43)[C@@H]2C)cc1`, the composite z-score in assay [1] was 0.253; in assay [2] it was -0.113; in assay [3] it was -0.0692; in assay [4], 0.264; in assay [5], 0.167; in assay [6], 1.06. Besides, the composite z-score in [7] is 0.487; in [9], 0.0228; in [10], 0.357; in assay [11] it was -0.171; in assay [15], 1.14; in assay [17] it was 0.0365. Further, the figures for the composite z-score in assay [18], in [19] and in [20] were 0.177, 0.246 and -0.126, respectively. The z-score in assay [8] was -1.69 (inactive); in assay [12], 0.773 (inactive); in [13] it was -0.494 (inactive); in assay [14], 5.54 (inactive); in assay [16] it was 1.45 (inactive).
Consider `CN(C)CCCCCCNC(=O)[C@@H]1C[C@@H]2C(=O)NCC(=O)N2[C@@H]1c1cccc(OCCO)c1`, for which the composite z-score was -0.131 in [1]; 1.37 in [2]; 0.153 in assay [3]; 0.816 in assay [4]; 1.14 in assay [5]; 0.346 in [6]. Further, the composite z-score came to 1.26 in [7]; 0.555 in assay [9]; 0.164 in assay [10]; 1.53 in [11]; 3.07 in [15]; 0.164 in assay [17]. Further, the composite z-score was determined as 1.17 in assay [18], 1.03 in assay [19] and 0.0225 in [20]. In addition, the z-score in assay [8] is 2.12 (inactive); in assay [12] it was 0.116 (inactive); in assay [13], -0.192 (inactive); in [14], 0.191 (inactive); in assay [16], 0.121 (inactive).
For the compound `COc1ccc([Si](C)(C)[C@H]2[C@H](CCO)O[C@@]3(C(=O)N(Cc4cccc(N5C(=O)c6cccc7cccc5c67)c4)c4ccccc43)[C@@H]2C)cc1`, the composite z-score in [1] was 0.0761; in [2] it was -0.364; in [3] it was 0.0253; in assay [4], 0.404; in assay [5], -0.136; in assay [6] it was 0.795. The composite z-score in assay [7] is 1; in assay [9], -0.26; in assay [10], -0.212; in [11] it was 1.16; in assay [15] it was 2.1; in [17], -0.205. The composite z-score in [18] is 0.492; in [19], 0.344; in [20], -0.225. The z-score is -1.43 (inactive) in assay [8]; 2.05 (inactive) in [12]; 1.23 (inactive) in assay [13]; 36.9 (active) in assay [14]; 0.879 (inactive) in assay [16].
As for `C=CCN1C(=O)[C@@]2(O[C@@H](CCO)[C@H]([Si](C)(C)c3ccc(OC)cc3)[C@H]2C)c2cc(N3C(=O)COc4ccccc43)ccc21`, the composite z-score was -0.351 in assay [1]; 0.28 in assay [2]; -0.0293 in assay [3]; 1.02 in [4]; 0.227 in [5]; 1.02 in assay [6]. Also, the composite z-score is 0.746 in assay [7]; 0.975 in assay [9]; -0.358 in assay [10]; 1.45 in [11]; 1.81 in assay [15]; -0.275 in [17]. Further, the composite z-score is 0.17 in [18], 0.4 in assay [19] and -0.178 in [20]. In addition, the z-score in [8] was -1.54 (inactive); in [12], 1.64 (inactive); in assay [13] it was 0.842 (inactive); in assay [14], 35.4 (active); in assay [16] it was 0.375 (inactive).
In the case of `NC(=O)NCC#Cc1ccc2c(c1)[C@]1(C(=O)N2)[C@H](C(=O)NC[C@H](O)c2ccccc2)[C@H]2C(=O)O[C@H](c3ccccc3)[C@H](c3ccccc3)N2[C@@H]1c1ccccc1OCCO`, the composite z-score in assay [1] is -0.226; in assay [2], 0.0051; in assay [3], -0.0934; in assay [4], 0.0263; in [5], -0.686; in [6], 1.21. Further, the composite z-score in assay [7] is 0.997; in [9], 0.213; in assay [10] it was -0.0994; in [11], 1.53; in [15] it was 2.35; in assay [17] it was -0.186. For the same compound, the composite z-score is 0.307 in assay [18], 0.927 in [19] and -0.167 in assay [20]. Moreover, the z-score is -0.167 (inactive) in assay [8]; 1.41 (inactive) in assay [12]; -0.133 (inactive) in assay [13]; 2.44 (inactive) in [14]; 2.02 (inactive) in assay [16].
